# Screening data: PubChem BioAssay, The Scripps Research Institute Molecular Screening Center
# GPR151 activ: activators of human GPR151, primary screen, cell-based, PathHunter beta-arrestin, luminescence; G-protein coupled receptor 151 (Homo sapiens), Q8TDV0; PathHunter beta-arrestin GPR151 cells; activation, % at 11.2 µM; hit rate 1% among 650,000; in the data active = activation above about 4.9%;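 note: 0% = median of compound wells and 100% = cells with positive control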
# MITF inh: MITF inhibitors, primary screen, biochemical, AlphaScreen, human; inhibition, % at 2.6 µM; AlphaScreen MITF homodimerization, bead proximity signal; hit rate 0.91% among 650,000; AID 1259374, 2018; in the data active = inhibition above about 50%;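 note: 0% = vehicle wells with protein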
# Target sequence (O75030 whole entry, looked up): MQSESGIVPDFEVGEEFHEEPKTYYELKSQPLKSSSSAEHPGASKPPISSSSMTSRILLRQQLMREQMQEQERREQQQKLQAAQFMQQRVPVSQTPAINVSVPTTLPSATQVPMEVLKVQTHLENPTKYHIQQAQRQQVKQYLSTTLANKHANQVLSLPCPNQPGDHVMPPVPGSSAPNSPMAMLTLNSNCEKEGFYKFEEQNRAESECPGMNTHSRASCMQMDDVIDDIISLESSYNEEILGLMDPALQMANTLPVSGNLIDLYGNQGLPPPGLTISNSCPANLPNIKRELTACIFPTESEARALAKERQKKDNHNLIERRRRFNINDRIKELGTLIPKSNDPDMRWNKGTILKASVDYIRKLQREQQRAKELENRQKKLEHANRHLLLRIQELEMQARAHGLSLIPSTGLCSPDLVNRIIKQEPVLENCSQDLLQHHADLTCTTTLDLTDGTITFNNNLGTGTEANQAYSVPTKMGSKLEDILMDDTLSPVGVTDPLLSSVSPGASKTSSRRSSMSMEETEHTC
# FBW7 act: FBW7 E3 ligase activators, primary screen, biochemical, AlphaScreen, human. F-box/WD repeat-containing protein 7 (Homo sapiens), Q969H0. AlphaScreen FBW7–phospho-cyclin E peptide binding, activator screen. normalized activity (activation), % at 26.1 µM. hit rate 0.13% among 650,000. AID 1259310, 2017; in the data active = normalized activity above about 1.9%;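 note: purified mutant Fbw7 with reduced substrate affinity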
# TEAD-YAP inh: TEAD-YAP interaction inhibition, primary screen, TEAD-YAP interaction inhibitor project, luminescence, HEK-TIYL cells | TEAD-Gal4/YAP UAS-luciferase luminescence | inhibition, % at 9.12 µM | hit rate 1.4% among 640,000 | AID 1259422, 2018; in the data active = inhibition above about 32%;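 note: 0% = median of test compound wells and 100% = reference inhibitor wells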
# * hit, by the source's call; . = not tested or not shown. Most compounds without a hit are left out; they make up all but 3.4% or so of the library.
SMILES,GPR151 activ,MITF inh,FBW7 act,TEAD-YAP inh
CC(C)CO/N=C1\C[C@@H](O)[C@@H](O)[C@@H]2[C@@H]3C(=O)N(Cc4ccccc4)C(=O)[C@@H]3CC[C@H]12,-0.3,7.7,0.3,.
COc1ccc(C2CC(=O)c3c([nH]c(C(=O)OCCOC(C)C)c3C)C2)cc1OC (stereo not given),0.7,9.6,0.2,32.0*
CCOc1ccccc1C(=O)NC1CC(=O)N(c2ccc(C)c(C)c2)C1 (stereo not given),-0.2,14.4,-0.1,43.0*
Cc1cccc(NC(=O)COc2ccc(S(=O)(=O)NC3CCCCC3)cc2)c1,1.3,-1.6,-0.1,4.4
CC(Sc1nnc(-c2ccc(C(C)(C)C)cc2)o1)C(=O)Nc1nccs1 (stereo not given),3.2,49.9,-0.7,52.1*
Cc1cc(C)c2nc(SCC(=O)Nc3cc(C(N)=O)cc(C(N)=O)c3)cc(C)c2c1,0.1,-12.4,0.1,-11.2
CC(=O)c1cccc(-c2nc(NCCN3CCOCC3)c3ncn(-c4ccccc4)c3n2)c1,1.0,14.2,0.1,66.4*
C=CCc1cccc(OC)c1OCCCNC,-1.0,9.6,-0.1,4.7
Cc1[nH]c(=O)[nH]c(=O)c1S(=O)(=O)N1CCC(C)CC1,0.7,8.4,0.0,8.1
Cc1ccc2c(ccc(/C=C/c3ccc(N(C)C)cc3)[n+]2C)c1,3.6,15.7,-0.4,41.5*
CCCCNc1ncnc2scc(-c3ccccc3)c12,3.2,19.1,0.8,56.2*
OC1CCN(Cc2ccccc2Cl)CC1,0.8,17.7,-0.2,5.0
CCOCCOC(=O)c1[nH]c2c(c1C)C(=O)CC(c1cc(OC)c(OC)c(OC)c1)C2 (stereo not given),1.9,-3.4,-0.3,42.2*
CC(C)(C)c1ccc(O)c(/C=N/NC(=O)c2ccc3c(c2)OCCO3)c1,-0.2,29.1,0.0,44.8*
O=C(NC1CCCCC1)c1ccccc1C(F)(F)F,-0.6,8.1,0.1,-4.1
COc1ccc(-c2cncc3ccc(C(=O)NCc4ccccc4)nc23)cc1,-1.2,-6.9,-0.1,68.3*
c1ccc(COc2ccc(OCCn3cncn3)cc2)cc1,-1.3,1.8,0.2,-16.8
COC(=O)c1ccc(NC(=O)c2cc(OC)c(OC)c(OC)c2)cc1,0.7,-7.7,0.0,59.4*
C/C(=N\NC(N)=S)c1ccc([N+](=O)[O-])cc1,-0.1,-3.2,-0.1,35.9*
Cc1cc(C)cc(OCC(=O)Nc2ccc(F)c([N+](=O)[O-])c2)c1,3.5,2.8,0.0,36.9*
Cc1cc2c(cc1S(=O)(=O)Nc1ccccn1)OCCN2C,-0.2,1.0,-0.1,-10.1
Cc1cc(C(=O)CSc2nc(N)cc(=O)[nH]2)ccc1F,-1.1,-12.8,-0.3,-13.9
Cc1cccc(NC(=O)c2cc3ccccc3oc2=O)c1,-2.2,14.4,0.1,-37.5
COC(=O)c1cn(NC(=O)c2ccccn2)c(=O)c2ccccc12,-1.2,100.4*,-0.1,62.1*
Cc1ccc(CSc2ccc(C(=O)NNC(=O)c3ccccn3)cc2[N+](=O)[O-])cc1,-2.4,26.8,0.0,49.6*
SMILES,GPR151 activ,MITF inh,FBW7 act,TEAD-YAP inh
CC(C)C(NS(=O)(=O)c1cccc2nsnc12)C(=O)NCc1ccccc1Cl (stereo not given),-0.1,3.9,0.0,-0.1
CCCCC[C@H](O)/C=C/[C@H]1C=CC(=O)[C@@H]1CCCCCCC(=O)O,2.6,-12.2,.,.
CCOc1ccc2nc(NC(=O)NC(=O)C(F)(F)F)sc2c1,-1.6,-3.7,0.0,62.7*
CCCOCCOC(=O)c1[nH]c2c(c1C)C(=O)CC(c1ccccc1)C2 (stereo not given),0.9,-9.8,-0.1,42.9*
COC(=O)c1c(C)oc2cc(C)c(NS(=O)(=O)c3ccc(Br)cc3)cc12,-0.4,1.7,0.0,34.1*
Cc1ccc(N2C(=O)C3C4CC(C(Br)C4Br)C3C2=O)cc1Cl (stereo not given),-0.3,0.7,0.3,-3.9
CCOc1ccccc1OCC(=O)N/N=C1\CCCC(=O)C1,1.1,-5.0,0.0,47.8*
CCCNC(=O)c1c(NC(=O)c2ccc(F)cc2)sc2c1CCC(C(C)(C)C)C2 (stereo not given),0.6,-4.1,0.0,-0.2
CCOc1ccc2ccc(OCC)c(C=C3C(=O)NC(=O)NC3=O)c2c1,-0.7,17.9,-0.4,-29.6
CSCCC(NS(=O)(=O)c1ccccc1F)C(=O)NCCc1ccc(F)cc1 (stereo not given),2.4,6.0,0.0,2.2
O=C1CCCN1c1ccc(S(=O)(=O)Oc2cccc([N+](=O)[O-])c2)cc1,-0.8,-1.8,-0.1,52.0*
Cn1nc(-c2ccc(OCC(N)=O)cc2)c2ccccc2c1=O,-0.5,8.5,0.0,-21.0
O=C1CCCC2=C1C(c1cccc([N+](=O)[O-])c1)Nc1ccc(C(=O)c3ccccc3)cc1N2 (stereo not given),1.7,7.8,-0.1,54.2*
O=C(NCCn1nnn(-c2ccccc2)c1=O)c1ccno1,0.6,1.0,0.1,3.4
c1ccc(-n2cnc3c(NCCN4CCOCC4)nc(Nc4ccccn4)nc32)cc1,0.5,-6.4,0.2,35.1*
O=C1c2cccnc2C(=O)N1CNc1ccc(Br)cc1,-0.9,18.4,-0.1,5.7
COc1ccc2nc(Nc3nnc(-c4ccccc4Cl)o3)sc2c1,-1.1,-24.1,-0.1,-53.6
Cc1cc(-n2sc(Cl)c(C)c2=O)ccc1Cl,0.1,-3.5,0.0,42.9*
CCCOc1ccc(N2CCN(C(=O)COc3ccc(F)cc3)CC2)nn1,1.3,-5.0,3.3*,7.3
CCOC(=O)c1ccc(NC(=O)CN2C(=O)C3C4C=CC(C4)C3C2=O)cc1 (stereo not given),-2.0,25.2,0.0,-8.3
O=C1CCCC2=C1C(c1ccc(Br)cc1)Nc1ccc(C(=O)c3ccccc3)cc1N2 (stereo not given),-0.7,-0.7,0.5,51.2*
COc1cc(/C=C/c2cc(C(F)(F)F)[nH]c(=O)n2)ccc1Oc1nc2c(c(=O)n(C)c(=O)n2C)n1C,1.4,19.2,0.4,1.5
O=C(NCC1COc2ccccc2O1)c1cnc(N2CCN(c3ncccn3)CC2)c2ccccc12 (stereo not given),0.6,-11.7,-0.1,23.3
CCOc1ccc(Br)cc1C(=O)N/N=C/c1ccc(C)o1,-0.1,-7.6,0.0,36.2*
